Assay outcomes as filed in PubChem BioAssay.
Hits are enriched below; roughly 2.4% of the tested compounds scored in any of these assays.
S2 tox: reduces viability in counter-screen for ATXN expression inhibitors; S2 cells (HEK-293 line with an ATXN2-luciferase reporter) viability, CellTiter-Fluor protease fluorescence, 24 h; Potency, µM (series often up to 56.7 µM), hits mostly cytotoxic; 0.49% of 400,000 active; AID 651635; note: nearly all actives have a fitted effect of over 40% in size
HepG2 viability: kills HepG2 cells in TGF-b inhibitor counter-screen; HepG2 CAGA-GFP viability, ATP luminescence, 18 h; Potency, µM (doses to about 46.1 µM), for inactives: at the highest dose activity change, negative = cytotoxicity, usual class: cytotoxic; 0.76% of 410,000 active
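CellTiter-Glo luminescence gave cytotoxicity after 18 hours at 37 degrees C. The cells were HepG2 CAGA-GFP in 1% FBS DMEM, stimulated with 500 pg/mL TGF-beta after compound addition. %Activity was normalised to no-cell wells (complete cell-killing) and DMSO (no toxicity), and curves were fitted and classified.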
ATXN2 expr inh: reduces ATXN2 reporter expression in HEK-293 cells | HEK-293 ATXN2-luciferase reporter, luminescence, 24 h | Potency, µM (doses to about 57 µM), inactives show top-dose activity change, negative = inhibition, hits mostly inhibitors | 0.72% of 360,000 active | AID 1745845; note: % is set by controls: 0 for no effect and ±100 for the full control effect; nearly all actives have a fitted effect of over 55% in size
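ATXN2-luciferase reporter cells (luciferase flanked by upstream and downstream ATXN2 gene portions) were treated 24 h at 37 °C with compounds at up to 57 uM. SteadyGlo luminescence gave expression; GF-AFC fluorescence gave viability.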
TGFb inhibitor: TGF-b pathway inhibition; HepG2 CAGA-GFP TGF-b/SMAD3 reporter, GFP fluorescence, 18 h; TGF-beta stimulated, 500 pg/mL final; Potency, µM (doses to about 46.1 µM), for the others: at the top dose activity, negative = inhibition, usual class: inhibitors; 1.2% of 410,000 active; AID 588855; note: % is set by controls: 0 for no effect and ±100 for the full control effect; nearly all actives have a fitted effect of over 65% in size
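Per well, imaged GFP fluorescence of HEPG2 CAGA-GFP cells gives the signal; cells get compound, then TGF-beta (500 pg/mL final), 18 h at 37 degrees C; %Activity versus -TGF-beta and +DMSO controls.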
Anesthetic bind: binds horse apoferritin like a general anesthetic | P02791 | apoferritin/1-aminoanthracene competitive binding, fluorescence | Potency, µM (series often up to 77.5 µM), for the others: at the top dose activity change, negative = displacement, most hits filed as inhibitors | 0.074% of 350,000 active | AID 485281; note: % is set by controls: 0 for no effect and ±100 for the full control effect; nearly all actives have a fitted effect of over 20% in size
Target sequence (P02791 2-175 limits assumed): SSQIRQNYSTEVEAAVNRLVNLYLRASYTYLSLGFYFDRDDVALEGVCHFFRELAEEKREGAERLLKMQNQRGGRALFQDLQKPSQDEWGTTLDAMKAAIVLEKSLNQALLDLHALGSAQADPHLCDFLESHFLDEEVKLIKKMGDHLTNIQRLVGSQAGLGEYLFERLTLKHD
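Horse-spleen apoferritin (10 uM) in 50% saturated 1-aminoanthracene in PBS was incubated 10 min at room temperature with compound. Fluorescence (ex 380, em 535 nm) was normalized to free and bound 1-AMA, with concentration-response fitted by a four-parameter Hill equation.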
* marks the source's active call; other numbers are inactive results; i = inactive; ? = inconclusive; nt = no result given; [ ] = remark or other dose. Calls come from the whole dose curve; as a rule, active = well fitted curve in the direction sought with a large enough effect; inconclusive = small, poorly fitted or top-dose-only effect, or another doubt; inactive = no such curve, though single readings can be large; an effect the other way counts as inactive or inconclusive. Potency is the fitted concentration of half-maximal effect.

SMILES	S2 tox	HepG2 viability	ATXN2 expr inh	TGFb inhibitor	Anesthetic bind
CCCc1ccc(S(=O)(=O)N2CCC(c3nnc(-c4cccc(C)c4)o3)CC2)cc1	nt	-16.6%	10µM*	?	5.8%
CO[C@H]1C[C@@H]2CC[C@@H](C)[C@@](O)(O2)C(=O)C(=O)N2CCCC[C@@H]2C(=O)O[C@H]([C@H](C)C[C@@H]2CC[C@H](OP(C)(C)=O)[C@H](OC)C2)CC(=O)[C@H](C)C=C(C)[C@@H](O)[C@@H](OC)C(=O)[C@H](C)C[C@H](C)C=CC=CC=C1C	nt	nt	4.1%	nt	nt
CCOC(=O)c1c(-c2ccc(C)cc2)csc1NC(=O)c1ccc(N2C(=O)CCC2=O)cc1	i	-11.9%	-5.1%	-3.1%	0.3%
CCOC(=O)c1c2c(n(-c3ccc(OC)cc3)c1C)C(=O)C(=O)c1ccccc1-2	8.91µM*	3.16µM*	8.91µM*	?	nt
COc1cc(Cl)cc(/C=N\NC(=O)c2ccc3c(c2)OCO3)c1O	nt	-27.4%	nt	11.2µM*	nt
O=C(N/N=C/c1cc(Br)cc(Cl)c1O)c1ccc2c(c1)OCO2	i	-64.0%	12.6µM*	?	nt
Cc1ccc2sc(N(CCCN(C)C)C(=O)c3ccc(S(=O)(=O)N4CCCCCC4)cc3)nc2c1C	i	-84.7%	?	?	nt
COc1cc(-c2cc3nc(NCc4cccc(Cl)c4)ccn3n2)cc(OC)c1OC	?	-55.7%	12.6µM*	?	nt
CNC(=O)c1ccc(-c2cnc3ncc(Cc4ccc5ncccc5c4)n3n2)cc1F	nt	nt	19.6%	nt	nt
O=C(ONc1ccc(N=NC(=O)c2ccccc2O)cc1)c1ccccc1	1.26µM*	-24.3%	-16.6%	-10.8%	-10.3%
O=Cc1cc(N=Nc2cccc(C(=O)O)c2)ccc1O	i	-42.5%	2.8%	-13.9%	-3.9%
CC(C)C[C@H](NC(=O)CC[C@H]1O[C@@H](n2ccc(=O)[nH]c2=O)[C@H](O)[C@@H]1O)C(=O)O	i	-1.4%	9.8%	?	nt
CCOC(=O)c1c(SCCN2CCCC2)n(-c2ccccc2)c(=S)n(-c2ccccc2)c1=O	?	-46.6%	22.4µM*	?	nt
CCCCCCCN(c1ccccc1)C1C[C@H]2CCCC(=O)N3CC[C@@H](C1)[C@@H]23 (stereo partly drawn)	nt	-60.7%	nt	14.1µM*	nt
O=C(Cc1c[nH]c2ccccc12)N1CCC(n2c(C3CCCO3)nc3cc(C(F)(F)F)ccc32)CC1 (stereo not drawn)	i	nt	nt	nt	nt
Cc1ccc(CNc2nc(CN3CCSCC3)nc3ccccc23)o1	i	nt	nt	nt	nt
Nc1ccc[n+](CC(=O)c2ccc(F)cc2)c1	nt	-81.5%	nt	103.3%	nt
CN1CCN(c2ccccc2NC(=O)C(Cc2ccccc2)n2cccc2)CC1 (stereo not drawn)	29.9µM*	-34.1%	0.0%	-4.5%	-6.9%
CC1(C(=O)Nc2cccc3cccnc23)CCN1Cc1csc2ccccc12 (stereo not drawn)	20µM*	-47.8%	0.0%	?	nt
Cc1ccc(C)c(S(=O)(=O)Nc2cc(SCC(=O)O)c(O)c3ccccc23)c1	28.2µM*	-98.5%	?	-45.9%	-23.6%
COc1cc(NCCCn2cnc(C(=O)Nc3ccc(C)c(C)c3)n2)cc(OC)c1OC	i	-1.0%	-2.3%	-4.7%	nt
O=C(OCn1ncc(Cl)c(Cl)c1=O)c1cccc(C(F)(F)F)c1	nt	7.08µM*	?	?	?
Cc1ccc(F)cc1NC(=O)CCNC(=O)c1ccc([N+](=O)[O-])cc1	i	6.6%	-0.6%	-2.7%	-3.6%
CSC1(SC2=NCCN2)SC2(NCCN2)S1	?	-14.6%	?	12.6µM*	nt
CC(=O)OC1C(C)OC(Oc2c(-c3ccc(O)cc3)oc3cc(O)cc(O)c3c2=O)C(O)C1OC(C)=O (stereo not drawn)	nt	nt	0.8%	nt	nt
SMILES	S2 tox	HepG2 viability	ATXN2 expr inh	TGFb inhibitor	Anesthetic bind
CC(C)N=C(N)/N=C(\N)Nc1ccc(Cl)cc1	i	nt	-23.5%	nt	2.7%[29.3 µM]
Cc1ccc(C(=O)CSc2nnnn2C(C)C)c(C)c1	i	-5.4%	7.94µM*	-2.5%	?
CN(C)c1cc(Nc2ccc(O)cc2)c([N+](=O)[O-])c2nonc12	?	-0.7%	5.2%	6.3%	12.9%
Cc1ccccc1C(=O)N1CCc2c(cnc(C)c2CNC(=O)c2ccc3c(c2)OCO3)C1	i	nt	nt	nt	nt
CCOc1ccc(-c2cc(C(=O)NCCCn3ccnc3)c3ccccc3n2)cc1	?	-14.7%	-10.2%	-0.8%	-14.0%
CN1C=C/C(=C\c2cc[n+](C)c3ccccc23)c2ccccc21	?	-49.5%	8.44µM*	?	?
O=C(O)c1ccc2nc(-c3cc4cccc(O)c4oc3=O)[nH]c2c1	nt	8.91µM*	nt	nt	90.7%
Cc1ccc(S(=O)(=O)N2CCN(C(=O)c3ccco3)CC2)c(C)c1	?	1.7%	-0.2%	-2.5%	6.0%
CC(C)(C)N1C(=O)[C@H]2[C@H]3[C@H](O)[C@H](O)C/C(=N/OC[C@@H](O)COCc4ccco4)[C@H]3CC[C@@H]2C1=O	nt	nt	nt	nt	-1.5%[15.3 µM]
CCN(CC(=O)Nc1ccc(OC)cc1)C(=O)Cc1coc2cc(C)c(C)cc12	i	11.2µM*	-11.5%	0.1%	nt
CC(C)c1nn2c(=O)cc(COC(=O)c3cccc(NC(=O)COc4ccc(F)cc4)c3)nc2s1	nt	-8.3%	nt	0.0%	32.0%
CC(C)CSc1nnc(CNC(=O)c2ccccn2)n1C	i	nt	nt	nt	nt
COc1cc(/C(C)=N/NC(=S)NC(C)C)cc(OC)c1OC	i	-37.3%	4.3%	10µM*	4.8%
CC(C)N(Cc1ccccc1)C(=O)c1cc2ccc3cccnc3c2[nH]1	nt	-37.9%	nt	11.2µM*	-15.2%
Cc1ccc(F)cc1-c1nc(NC(C)C)nc2cc(-c3ccccc3)sc12	i	-17.0%	0.7%	0.3%	nt
O=[N+]([O-])c1ccc(O/N=[N+](\[O-])N2CCN(c3ccccc3)CC2)c([N+](=O)[O-])c1	nt	-25.0%	nt	11.2µM*	nt
COc1ccccc1-c1nnc(SCc2ccccn2)n1C	i	-1.4%	-3.1%	4.0%	38.7%
O=C(O)CCn1cc(/C=C2/NC(=S)N(c3ccccc3)C2=O)c(-c2ccccc2)n1	i	-2.3%	-0.9%	-28.8%	-2.1%
Cc1ccc(NC(=O)C(OC(=O)c2ccc(NC(N)=O)cc2)c2ccccc2)cc1Cl (stereo not drawn)	i	12.6µM*	26.2%	?	-13.5%
CCOc1ccccc1-n1c(SCC(=O)Nc2ccc(CC)cc2)nc2n[nH]c(C)c2c1=N	20µM*	9.8%	?	?	-10.4%
O=S(=O)(c1ccc(C(F)(F)F)cc1)N1CCN(c2nc(-c3ccccc3)nc3ccccc23)CC1	nt	-1.3%	nt	2.3%	nt
CCc1ccccc1-n1c(SCC(=O)Nc2ccc(C)cc2)nc2n[nH]c(C)c2c1=N	nt	-42.0%	nt	0.0%	-12.2%
